Shown are actives, neighbours in structure and some others; about 11% of the full set was active somewhere.
HEK cytotox: Cytotoxic Profiling in HEK 293 Cell Line of Diverse Libraries Using Quantitative High-Throughput Screening | HEK 293 viability, ATP luminescence (CellTiter-Glo), 48-72 h | Potency, µM (top dose mostly 115 µM), for the others: at the highest dose activity change, negative = cytotoxicity, most hits filed as inhibitors | 6.6% of 94,000 active | AID 1345083, 2018; further: nearly all actives have a fitted effect of over 60% in size
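HEK 293 cells seeded at 250 cells/well were exposed to compound for 48 or 72 hr at 37 degree Celsius. Viability taken as ATP content by CellTiter-Glo luminescence.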
Luciferase inh: Firefly luciferase inhibition profiling of diverse chemical library using quantitative high-throughput screening. Luciferin 4-monooxygenase (Photinus pyralis), P08659. purified P. pyralis luciferase, luminescence, biochemical. Potency, µM (top dose mostly 115 µM), most hits filed as inhibitors. 2.5% of 76,000 active; further: nearly all actives have a fitted effect of over 65% in size
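FLuc 10nM, D-luciferin 10uM, ATP 10uM, Mg acetate 10mM, Tris acetate pH 7.5, Tween/BSA; cpd qHTS; enzyme added last; CCD luminescence.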
NPR1 antag: Natriuretic polypeptide receptor (hNpr1) antagonism - Primary qHTS | Atrial natriuretic peptide receptor 1 (Homo sapiens), P16066 | HEK293 hNpr1 GloSensor cGMP, ANP-stimulated luminescence | Potency, µM (titrated, usually from 46.3 µM), without a hit: at the top dose activity change, negative = inhibition, usual class: inhibitors | 1.6% of 76,000 active; calls by dose curve; further: nearly all actives have a fitted effect of over 60% in size
Target sequence (P16066 whole entry, looked up): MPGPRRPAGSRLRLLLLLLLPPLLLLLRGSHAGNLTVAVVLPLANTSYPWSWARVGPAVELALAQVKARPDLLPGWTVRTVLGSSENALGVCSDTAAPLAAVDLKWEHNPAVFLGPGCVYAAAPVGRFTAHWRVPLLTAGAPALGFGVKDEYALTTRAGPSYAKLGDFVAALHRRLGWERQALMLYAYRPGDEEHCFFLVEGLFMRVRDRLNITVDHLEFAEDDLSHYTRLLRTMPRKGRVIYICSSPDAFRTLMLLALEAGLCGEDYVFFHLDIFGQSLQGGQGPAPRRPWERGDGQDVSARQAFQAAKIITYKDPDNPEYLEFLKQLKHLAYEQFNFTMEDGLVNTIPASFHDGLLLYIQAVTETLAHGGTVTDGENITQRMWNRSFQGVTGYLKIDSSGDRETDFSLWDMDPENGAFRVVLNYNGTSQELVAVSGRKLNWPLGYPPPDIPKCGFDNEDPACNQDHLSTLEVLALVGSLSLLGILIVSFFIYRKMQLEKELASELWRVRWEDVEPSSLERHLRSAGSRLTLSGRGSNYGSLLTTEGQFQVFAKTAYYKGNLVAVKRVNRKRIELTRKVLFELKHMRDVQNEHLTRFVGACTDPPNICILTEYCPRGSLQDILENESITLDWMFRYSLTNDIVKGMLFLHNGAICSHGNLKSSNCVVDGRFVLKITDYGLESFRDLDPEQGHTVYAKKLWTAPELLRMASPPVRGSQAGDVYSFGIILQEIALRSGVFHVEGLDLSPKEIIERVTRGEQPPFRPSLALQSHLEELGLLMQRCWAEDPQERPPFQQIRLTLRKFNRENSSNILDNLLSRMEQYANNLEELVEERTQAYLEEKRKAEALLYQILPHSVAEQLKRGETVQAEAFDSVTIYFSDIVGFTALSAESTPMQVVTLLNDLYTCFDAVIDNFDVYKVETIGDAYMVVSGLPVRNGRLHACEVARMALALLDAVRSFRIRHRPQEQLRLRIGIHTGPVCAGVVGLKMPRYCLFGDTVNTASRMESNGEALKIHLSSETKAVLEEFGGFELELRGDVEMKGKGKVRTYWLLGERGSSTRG
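HEK293 cells stably expressing human Npr1 and cGMP GloSensor pGS-40F, loaded 2 h with 2% GloSensor reagent, given compound 30 min at room temperature. Luminescence read before and 20 min after 0.1 nM hNppA.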
3T3 cytotox: Cytotoxic Profiling in NIH 3T3 Cell Line of Diverse Libraries Using Quantitative High-Throughput Screening; NIH 3T3 viability, CellTiter-Glo ATP luminescence, 48-72 h; Potency, µM (doses to about 96.7 µM), for the others: at the highest dose activity change, negative = cytotoxicity, hits mostly inhibitors; 4.3% of 94,000 active; AID 1345082, 2018; further: nearly all actives have a fitted effect of over 55% in size
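Viability of NIH 3T3 cells after 48 or 72 hr compound treatment at 37 °C was assessed by CellTiter-Glo, with luminescence imaged following a 10 min room-temperature step.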
The depositor's hits bear a star; [ ] = remark or other dose. Unless noted, the call rests on the fitted dose curve; in most records, active means well fitted curve in the direction sought with a large enough effect; inconclusive means small, poorly fitted or top-dose-only effect, or another doubt; inactive means no such curve, though single readings can be large; an effect the other way counts as inactive or inconclusive. On the % scale 0 is the no-effect control and ±100 the full control effect; potency means the concentration at half of the fitted maximal effect.

`CC1(c2ccccc2)N(Cc2cccnc2)C(=O)OC12CCN(C(=O)C1CCC1)CC2` (centres undefined) gave HEK cytotox -15.1%[172 µM], Luciferase inh inactive, NPR1 antag 0.0%[70.6 µM] and 3T3 cytotox 17.8µM*.
`COc1ccc(-c2cc(N3CCC(NC(=O)c4ccc(Cl)cc4)C3)n[nH]2)cc1` (centres undefined) gave HEK cytotox inconclusive, Luciferase inh inactive, NPR1 antag -12.6% and 3T3 cytotox inconclusive.
Screening COCCN[C@@H]1C[C@@H]2c3[nH]c4ccccc4c3C[C@@H](C(=O)OC)N2[C@H](c2ccccc2)C1 returned HEK cytotox 28.2µM*, Luciferase inh inconclusive, NPR1 antag inconclusive and 3T3 cytotox 31.6µM*.
`O=C(CCc1c[nH]c2ccccc12)NCC12CCCC=C1N(CC1CC1)C(=O)CC2` (centres undefined) gave HEK cytotox inconclusive, Luciferase inh inactive, NPR1 antag -1.2% and 3T3 cytotox -28.7%.
`O=C(NCc1nnc2cc(-c3nc(C4CC4)no3)ccn12)c1ccccc1` gave HEK cytotox inconclusive, Luciferase inh inactive, NPR1 antag 3.7% and 3T3 cytotox -0.9%.
COc1cccc([S+](=O)([O-])N2CCC3(CC2)C(=O)NCN3Cc2ccc(Cl)cc2)c1 was read as HEK cytotox 0.1%, Luciferase inh inactive, NPR1 antag 1.4% and 3T3 cytotox -16.0%.
For CC(C)(Oc1nn(Cc2cccc(Cl)c2)c2ccccc12)C(=O)NCC1CCOCC1 the results were HEK cytotox inconclusive, Luciferase inh inactive, NPR1 antag inconclusive and 3T3 cytotox inconclusive.
Screening CS(=O)(=O)N(Cc1cccnc1)C1CN(C(=O)C2CCCCC2)C1 returned HEK cytotox -11.5%, Luciferase inh inactive, NPR1 antag -4.4% and 3T3 cytotox -31.1%.
Screening CC(C)(C)c1ccc(-c2cc(C[C@H]3CNCC[C@H]3CC(=O)NCc3ccc(F)cc3)no2)cc1 returned HEK cytotox 28.2µM*, Luciferase inh inactive, NPR1 antag 1.3% and 3T3 cytotox 25.1µM*.
Screening Cc1ccc(Nc2ccnc(N3CCCC3C(=O)N3CCC(C#N)CC3)n2)cc1 (centres undefined) returned HEK cytotox inconclusive and 3T3 cytotox -12.0%.
`Cc1ccc(C(=O)N(C)Cc2cccc(C(F)(F)F)c2)cc1` gave HEK cytotox 100µM*, Luciferase inh inactive, NPR1 antag -10.2%[70.6 µM] and 3T3 cytotox inconclusive.
For O=C1CC(c2ccccc2)N(Cc2ccncc2)CCCN(S(=O)(=O)c2cccc(F)c2)CCN1 (centres undefined) the results were HEK cytotox 44.7µM*, Luciferase inh inactive, NPR1 antag -13.3% and 3T3 cytotox inconclusive.
Screening CC1=C[C@@H](CNS(=O)(=O)c2ccc(Cl)cc2)[C@H](C(C)C)C[C@H]1CC(=O)N1CCOCC1 returned HEK cytotox inconclusive, Luciferase inh inactive, NPR1 antag inconclusive and 3T3 cytotox 31.6µM*.
Screening COc1cccc(Nc2ccnc(N3CCN(C(C)=O)CC3)n2)c1 returned HEK cytotox -20.0%[172 µM] and 3T3 cytotox inconclusive.
O=C1CC(c2ccccc2)N(Cc2ccncc2)CCCN(S(=O)(=O)c2cccnc2)CCN1 (centres undefined) was read as HEK cytotox -22.6%, Luciferase inh inactive, NPR1 antag -2.6% and 3T3 cytotox -26.1%.
`COc1ccc(CN2C(=O)CO[C@H]3CN(c4ccc(C#N)cn4)C[C@H]32)cc1` gave HEK cytotox -17.8%[172 µM], Luciferase inh inactive, NPR1 antag 1.8%[70.6 µM] and 3T3 cytotox inconclusive.
Screening CC1(COCC2CC2)COc2ccc(C(=O)Nc3cccc([S+](C)(=O)[O-])c3)cc2N1 (centres undefined) returned HEK cytotox 100µM*, Luciferase inh inactive, NPR1 antag -20.8%[70.6 µM] and 3T3 cytotox inconclusive.
Screening C#CCNC(=O)C1CCCN1Cc1cccc(-c2ccc(C)c(Cl)c2)c1 (centres undefined) returned HEK cytotox 39.8µM* and 3T3 cytotox 39.8µM*.
CN(C)c1ccc(C(=O)NC2CCCN(c3cc(-c4ccc(F)cc4)[nH]n3)C2)cc1 (centres undefined) was read as HEK cytotox 35.5µM*, Luciferase inh inconclusive, NPR1 antag -10.1% and 3T3 cytotox inconclusive.
For N#Cc1cccnc1-c1ccc(C(=O)N2CCC(NC(=O)C3CC3)CC2)cc1 the results were HEK cytotox -6.3% and 3T3 cytotox -22.2%.
For COCC(=O)NCCNC(=O)c1cccc(-c2ccc(SC)cc2)c1 the results were HEK cytotox inconclusive and 3T3 cytotox -29.4%[138 µM].
`Cc1cccc(-c2cccc(CN3CCCC(C(=O)N4CCN(C)CC4)C3)c2)c1` (centres undefined) gave HEK cytotox 25.1µM* and 3T3 cytotox inconclusive.
COc1ccc(C(=O)NC2CCN(Cc3cccc(-c4ccc(F)c(F)c4)c3)CC2)cc1 was read as HEK cytotox inconclusive and 3T3 cytotox 22.4µM*.
COc1ccc(-c2cccc(C(=O)NCc3ccc(F)cc3)c2)nn1 was read as HEK cytotox 89.1µM* and 3T3 cytotox inconclusive.
`O=C(NCCc1ccccc1)c1c[nH]c2ncccc12` gave HEK cytotox -2.9%[172 µM], Luciferase inh 20µM*, NPR1 antag 0.0%[70.6 µM] and 3T3 cytotox inactive.
For Cc1nc(C2CC(O)C2)cc(N2CCN(c3ccc(F)c(Cl)c3)CC2)n1 (centres undefined) the results were HEK cytotox 17.8µM*, Luciferase inh inactive, NPR1 antag inconclusive and 3T3 cytotox inconclusive.
COc1ccc(CN2CCC(c3nn(Cc4ccccc4)c(=O)[nH]3)CC2)cc1 was read as HEK cytotox -7.3%, Luciferase inh inactive, NPR1 antag 24.6% and 3T3 cytotox -10.1%.
COc1ccc(CN2CCC3(CC(Cc4ccccc4)=NO3)C2)cc1 (centres undefined) was read as HEK cytotox inconclusive, Luciferase inh inactive, NPR1 antag 4.0% and 3T3 cytotox inconclusive.
Screening OC(c1ccccc1)c1nc(Nc2ccc3c(c2)OCO3)n[nH]1 (centres undefined) returned HEK cytotox -28.3%[172 µM], Luciferase inh inactive, NPR1 antag -23.3%[70.6 µM] and 3T3 cytotox inconclusive.
Screening CN1c2cc(C(=O)Nc3cccc(C#N)c3)ccc2C(=O)N2CCCCC21 (centres undefined) returned HEK cytotox inconclusive, Luciferase inh inconclusive, NPR1 antag 10.2% and 3T3 cytotox inconclusive.

Screens (PubChem)
